Results: the supplement of paper PMC11417369
± gives the standard deviation of the averaged measurements. The full ranking holds about 25,000 sequences; the median of “ln(normalized median fluorescence intensity)” is about 8.9, and the highest 2% start at about 10. What follows is part of a selection rich in the highest values, with near analogues and random picks from the rest.

test system: PfAP2-LT AP2 domain (GST-tagged); assay: gcPBM binding intensity (ln(normalized median fluorescence intensity)); higher = stronger DNA binding
In short: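 Plasmodium falciparum DNA-binding domains carrying a GST tag were expressed in E. coli and applied for 1 h, at about 25 μg on average, to an Agilent 4 × 180k array. The array held primer-extended double-stranded 36-bp intergenic genomic probes together with negative controls, and binding took place in 1× PBS with 1% milk, 0.2 mg/ml BSA, 0.5% salmon testes DNA and 0.03% Triton X-100. An Alexa488 anti-GST antibody detected bound protein, and the array was scanned at 488 nm. Binding intensity is taken as the highest Masliner-normalised natural-log median intensity across replicate spots of either probe orientation.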

| Sequence | gcPBM binding intensity (ln) |
| --- | --- |
| AAAAAAAAAAAAAAAACACACATATATATATATATA [CACACA_site2436] | 10.095 ± 0.0071 |
| TTTACATTTCAGTAGACACACAAAAAATAATACTAA [CACACA_site512] | 8.76 ± 0.43 |
| ATAAAAGATTTATACATACACACATATTATATTCAC [CACACA_site3714] | 9.02 ± 0.42 |
| AACAAATACGAACACACACACACACTAAAAAAAAAA [CACACA_site6386] | 10.3 ± 0.2 |
| ATATATATATGTATGTATATATATATATATATGTTT [CACACA_negctrl_site248] | 9.08 ± 0.34 |
| TTTATATAAATCAAATGTACATATTCCAAATATATA [XGTACX_site8515] | 8.45 ± 0.34 |
| ATAATACCCAAGCACACACACACACCGATATATATA [CACACA_site8344] | 10.4 ± 0.2 |
| TATGTAACCTGTTTTACACACCCCCACCCCCCTCTT [CACACA_site319] | 10.09 ± 0.05 |
| AAATATATATATATATATATATATGTGTGTGTATAT [GTGCAC_negctrl_site1] | 9.79 ± 0.45 |
| GTATAATATGAACACACACACACACCCAAAAAAAAA [CACACA_site5152] | 10.3 ± 0.45 |
| TAAACAGACATATAAACACACATACATACATACATA [CACACA_site7215] | 9.41 ± 0.32 |
| ACCTATTTCAAACACACACACACACCCACAAACATA [CACACA_site977] | 10.1 ± 0.33 |
| TAAATACAGACATATACACACATATATATATATATA [CACACA_site4382] | 9.925 ± 0.0071 |
| ATAAGAAAAGGACACACACACAAAAAAAAAAAAAAA [CACACA_site7351] | 9.48 ± 0.51 |
| TATTTACATATTTATATACACACTTTTGCGTGTCTG [CACACA_site1110] | 9.36 ± 0.67 |
| CATATAAAAGGACACACACACACATATAAATATGTA [CACACA_site6568] | 9.88 ± 0.3 |
| AAAAAAGAAAAAAGGACACACATAAATATACTCACG [CACACA_site2904] | 9.16 ± 0.48 |
| GTTATAGAAGCATTCACACACACACCCACATACACA [CACACA_site1465] | 10.1 ± 0.11 |
| ATAATTTTCCATATTTGTACATATTTTTTTCCCTTG [XGTACX_site8146] | 8.92 ± 0.59 |
| TATATATATATATGTACACACACACCGATAAATAAA [CACACA_site8041] | 9.69 ± 0.15 |
| TAATTATGCAGACACACACACACACCCAACTAAAAA [CACACA_site2569] | 9.96 ± 0.23 |
| AAGGATCACCCACAAACACACATATATATATATATA [CACACA_site559] | 10.2 ± 0.28 |
| TTATTTACAACTTCAAATTATGTGTAATACTACTAT [CACACA_negctrl_site741] | 8.73 ± 0.52 |

| Sequence | gcPBM binding intensity (ln) |
| --- | --- |
| CAAGCACCCAGACACACACACACACCCACACCCACA [CACACA_site369] | 10.1 ± 0.47 |
| AATCCACAAAGACACACACACACATATATATATATA [CACACA_site1269] | 10.2 ± 0.23 |
| TGTAATAAAATAATTAGTACACATATATGTATATTT [XGTACX_site5896] | 8.72 ± 0.33 |
| AAAAATAACATATAAACACACATATATATATATATA [CACACA_site3802] | 9.825 ± 0.0071 |
| TATACGCATATATAAACACACAAAAAAAAAAAAAAA [CACACA_site2026] | 8.86 ± 0.48 |
| ACAAGAATACACCACGCACACACACTAGAGAAAAAA [CACACA_site9276] | 10.1 ± 0.54 |
| TGCAAGGAACAACACACACACACATAAATGTATATA [CACACA_site8149] | 10.2 ± 0.36 |
| GGTACATACAGACACACACACAAAAAAAAAAAAATA [CACACA_site6844] | 9.81 ± 0.64 |
| CATATTATTTATATTTGTACACAGCGATATGAAATA [XGTACX_site7717] | 8.68 ± 0.35 |
| TCTTTATCTTCTTATACACACATTTATTAAAAAAAA [CACACA_site445] | 8.55 ± 0.4 |
| GTTTATATTAAACAAACACACACATATATATATATA [CACACA_site8749] | 9.57 ± 0.18 |
| TTTGAACATTTTGCAAGTACAAAAAAATAATATATC [XGTACX_site8079] | 8.65 ± 0.42 |
| ATTATATATATATATACACACACATATATATATATA [CACACA_site8373] | 9.47 ± 0.25 |
| TAAACAGACATATAAACACACATATAAACAGACATA [CACACA_site7214] | 9.31 ± 0.41 |
| TTGTTTCAAAATTAAACACACACAAAAAAAAAAAAA [CACACA_site8856] | 8.86 ± 0.52 |
| AATGAACAGACGAGCACACACACACCCATATATATA [CACACA_site1018] | 10.1 ± 0.16 |
| TTATTACATAACAATATACACACTATTGATTAAAGA [CACACA_site2933] | 8.68 ± 0.39 |
| CACACGCACGGACACACACACATATAAAATCTATAT [CACACA_site6428] | 9.85 ± 0.57 |
| AGTATACGCAGACACACACACACATATATATATATA [CACACA_site1735] | 10.22 ± 0.042 |
| TATTAAAGATACTCGGTATAAATAAATTTTAATGTG [XGTACX_negctrl_site239] | 8.54 ± 0.52 |
| GGCAAATTTATTATACCCACATACATACATACATAC [XGTACX_negctrl_site186] | 9.01 ± 0.32 |
| ATATATAATATTTTTATTTTTATTTTTTTTTTATGA [TGCATGCA_negctrl_site577] | 8.34 ± 0.49 |
| TTATTATTTTATAACACACACATATATATTATATCT [CACACA_site1434] | 9.11 ± 0.35 |

| Sequence | gcPBM binding intensity (ln) |
| --- | --- |
| TGTTTATTACTCAGGTGTACTCAATTTTTTTTTTTT [XGTACX_site3470] | 8.72 ± 0.47 |
| TATATATATATATATGTGCGCATTACTTTAAGAATA | 9.6 ± 0.25 |
| AGCACAGACGGACACACACACATATATATATATATA [CACACA_site4341] | 10.37 ± 0.085 |
| AATAATATCTGAAAATGTACATTTTATTATAAACAT [XGTACX_site8441] | 8.86 ± 0.45 |
| TAAAATATAAAACACACACACATATATATATATATT [CACACA_site224] | 9.72 ± 0.11 |
| ATAAATACAGATAACACACACATATATATATATATA [CACACA_site5431] | 10.225 ± 0.0071 |
| AAAGAAAAAAAAAAAAAAAAAAAAAAAATTATACAT [CACACA_negctrl_site7] | 8.45 ± 0.64 |
| AAAAATAAATTTAGTTGTACTTTATTATTTTAAATA [XGTACX_site3067] | 8.28 ± 0.37 |
| AAAAAAAAAAAAAAAACACACATACATACATACATA [CACACA_site6125] | 9.26 ± 0.41 |
| AAAACAAACAGACACACACACATATATATATATATA [CACACA_site3655] | 10.4 ± 0.24 |
| TTAATAACAAAATAAACACACATATATAAATACCCA [CACACA_site4960] | 9.11 ± 0.4 |
| TCGTCTCTTCTTGTTCTGTTTTAGAAGGCTATATAT [CACACA_negctrl_site180] | 8.88 ± 0.44 |
| AAAAAAATGAAACACACACACACATATATATATATA [CACACA_site1043] | 10.1 ± 0.085 |
| CAAAAAAACAAACACACACACACACCGATATATATA [CACACA_site9218] | 10.1 ± 0.23 |
| TAAAAAAAAAAAAAAACACACATATAAATATATATA [CACACA_site1243] | 8.56 ± 0.52 |
| TTCTTATATTGTACAGTACACACCTTTATAATGTTA [CACACA_site7953] | 9.15 ± 0.49 |
| TAGTGTGCCAAATTAGCACACACATATATACATGAA [CACACA_site8910] | 9.6 ± 0.36 |
| TTCGTTATATTTTGATGTACTGATTCATATATATAT [XGTACX_site1835] | 9.09 ± 0.42 |
| CAATATAAAAAACACACGCACACAAAAAAAAAAAAA [CACACA_site3521] | 9.46 ± 0.42 |
| AAAAGGAAAAATATCACACATATATATATATATATA [CACACA_site5586] | 9.76 ± 0.45 |
| CACACCCACCAACACACACACACACCCACCCATATA [CACACA_site366] | 10.3 ± 0.12 |
| AAAAAAAAAAAAAACACACAAACAAATGAATAAATA [CACACA_site3300] | 8.99 ± 0.54 |
| AGTATATAAAATACTGTATCGATGGGGGAGGGCGCA [CACACA_negctrl_site1612] | 10 ± 0.44 |

| Sequence | gcPBM binding intensity (ln) |
| --- | --- |
| ACTAAAAGGCTTAAATGTACATATTATATATATATA [XGTACX_site5897] | 8.89 ± 0.42 |
| AAAAAAAAAAAACACACACACACACCGATACATACA [CACACA_site8849] | 10.4 ± 0.085 |
| CATACATACAAACACACACACACACCGATATATATA [CACACA_site8952] | 10.29 ± 0.092 |
| CATATACATCCACATACACACATACACCCATACACA [CACACA_site5038] | 9.66 ± 0.28 |
| CAGATAAATAAACACACACACACATATATATATATA [CACACA_site9311] | 10.16 ± 0.078 |
| ATCAAAAGAAAACACACACACATACATATATATATA [CACACA_site3795] | 10.1 ± 0.3 |
| TTTAAAAAAAGCAGTACATGCAAAATAATAACAAGC [TGCATGCA_site392] | 9.2 ± 0.48 |
| TATATATTCATATGTTGTACATAAATACAAATAAGA [XGTACX_site5602] | 8.69 ± 0.44 |
| TAATTATGTACTATTATACACACGTTTAATTGTAAA [CACACA_site206] | 8.74 ± 0.42 |
| AAAAAAAAAAGACACACACACAAAAAAAGATATATA [CACACA_site6645] | 9.9 ± 0.38 |
| CCCATGTAATATTAAACACACACTCATATAACACAA [CACACA_site7906] | 9.36 ± 0.26 |
| AATACATATAATACAACACACAAGTAATATAAACCT [CACACA_site3597] | 9.34 ± 0.29 |
| AGCACAGACGGACACACACACACACCCACAGACACA [CACACA_site4358] | 10.1 ± 0.23 |
| AGGAAATGTTTATATACATGCATAATTAAATATAAT [TGCATGCA_site672] | 8.74 ± 0.46 |
| TAAAAGAAATAATATACACACATATATAAAAATAAA [CACACA_site1329] | 8.94 ± 0.41 |
| AGCACACGCAGACACACACACACACGCACACGCACA [CACACA_site6306] | 10.3 ± 0.23 |
| TGAATGTAAGAAAATACACACTAGTATAGTAACACC [CACACA_site5131] | 9.24 ± 0.38 |
| ATGTTGTACAGACACACACACAAAAAAAAAATAAAA [CACACA_site7184] | 9.46 ± 0.56 |
| CGAGCAAGACGGGGTGCACACAAACTAATATGCCGA [CACACA_site7936] | 9.55 ± 0.5 |
| AAAATACATAAACACACACACACACCGATATATATA [CACACA_site9186] | 10.43 ± 0.092 |
